Experimental data reported in the supplement of paper PMC10646978.
± gives the standard deviation.

Experiments:
Settings in all cases: modulator concentration 10 µM
[1] = system: RAW-Dual (murine macrophage reporter line); assay: NF-kB reporter (SEAP) activity fold change vs agonist alone; higher = enhanced NF-kB activity
How it was run: (§1)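 In 384-well plates holding 50 000 RAW-Dual murine macrophage reporter cells per well, compound at 10 μM final was pre-incubated for 1 hour at 37 °C, after which a PRR agonist was added overnight. Supernatant SEAP read with QUANTI-Blue at 620 nm absorbance reported NF-κB, and Lucia luciferase read with QUANTI-Luc luminescence reported IRF. Fold change values come from dividing each reporter signal by the mean of agonist-only control wells on the same plate, averaged over replicate plates with propagated errors.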

[2] = system: RAW-Dual (murine macrophage reporter line); assay: IRF reporter (Lucia luciferase) activity fold change vs agonist alone; higher = enhanced IRF activity
How it was run: as §1

[3] = system: RAW-Dual (murine macrophage reporter line); assay: viability score (confluency relative to resting cells, overnight) (fraction); higher = more viable, active = viable (0.7 or more)
How it was run: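 In 384-well plates, RAW-Dual macrophages received compound at a final 10 μM overnight. Two confluency masks were then made with IncuCyte software from IncuCyte images of all imaged wells. The viability score is defined as confluency relative to resting cells. Passing the cutoff required both masks to lie above 70% of resting cells.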

[4] = agonist: CpG ODN 1826 0.5 ug/mL

Row | Compound | NF-kB reporter [1, 4] | NF-kB reporter ([1]; agonist: LPS 0.1 ug/mL) | NF-kB reporter ([1]; agonist: MPLA […]) | IRF reporter ([2]; agonist: 3'3'-cGAMP 10 ug/mL) | IRF reporter ([2]; agonist: LPS 0.1 ug/mL) | IRF reporter ([2]; agonist: MPLA […]) | viability score [3]
1 | COc1ccccc1N1CCN(CC(O)COc2cccc3ccccc23)CC1 (configuration not stated) | 0.878 ± 0.22 | 1.21 ± 0.2 | 0.711 ± 0.04 | 0.719 ± 0.026 | 1.6 ± 0.14 | 1.35 ± 0.13 | 0.967 (active)
2 | O=C1C(CCC(O)c2ccc(F)cc2)C(c2ccc(O)cc2)N1c1ccc(F)cc1 (configuration not stated) | 1.09 ± 0.085 | 0.898 ± 0.16 | 1.04 ± 0.098 | 0.942 ± 0.034 | 1.16 ± 0.2 | 1.18 ± 0.25 | 1.01 (active)
3 | O=C(Oc1ccc2oc(=O)sc2c1)c1ccccc1 | 0.969 ± 0.2 | 0.917 ± 0.091 | 0.862 ± 0.1 | 0.325 ± 0.017 | 1.26 ± 0.13 | 1.36 ± 0.22 | 0.632 (inactive)
4 | Cc1cc(OCC(=O)NNC(=O)COc2ccc(Br)cc2Br)cc(C)c1Cl | 0.961 ± 0.098 | 0.857 ± 0.13 | 0.985 ± 0.036 | 0.895 ± 0.15 | 0.987 ± 0.051 | 0.98 ± 0.086 | 0.945 (active)
5 | Fc1ccc(CN2CCc3c([nH]c4ccccc34)C2)c(F)c1 | 0.636 ± 0.051 | 0.378 ± 0.05 | 0.62 ± 0.082 | 0.909 ± 0.029 | 1.32 ± 0.2 | 1.21 ± 0.16 | 0.212 (inactive)
6 | N#CC(=Cc1c(F)cccc1Cl)C(=O)Nc1ccc(Cl)cc1 | 1.08 ± 0.22 | 0.977 ± 0.077 | 0.952 ± 0.079 | 0.746 ± 0.17 | 1.3 ± 0.22 | 1.25 ± 0.13 | 1.01 (active)
7 | O=C(NC1CC(=O)N(c2ccc(F)cc2)C1)c1ccc(Cl)cc1 (configuration not stated) | 1.06 ± 0.054 | 1.11 ± 0.088 | 0.877 ± 0.039 | 0.944 ± 0.064 | 1.24 ± 0.11 | 1.2 ± 0.3 | 0.991 (active)
8 | Brc1ccc(-c2nc(-c3ccccc3)cc(N3CCOCC3)n2)cc1 | 1.05 ± 0.089 | 1.01 ± 0.066 | 1.01 ± 0.039 | 0.961 ± 0.097 | 1.11 ± 0.1 | 1.09 ± 0.16 | 1 (active)
9 | COCCCN1C(=O)C(=Cc2ccc(-c3ccc(Cl)cc3Cl)o2)SC1=S | 0.954 ± 0.054 | 1.01 ± 0.082 | 0.96 ± 0.036 | 1.02 ± 0.052 | 1.01 ± 0.099 | 0.998 ± 0.25 | 1 (active)
10 | CC1CC(=O)C2=C(C1)OC(N)=C(C#N)C2c1ccc(Br)cc1 (configuration not stated) | 0.847 ± 0.088 | 0.91 ± 0.17 | 1 ± 0.056 | 0.782 ± 0.096 | 0.904 ± 0.04 | 0.731 ± 0.12 | 0.994 (active)
11 | COC(=O)C1=CN(CC2CCCO2)C=C(C(=O)OC)C1c1ccccc1Br (configuration not stated) | 1.08 ± 0.23 | 0.956 ± 0.094 | 1.01 ± 0.11 | 0.956 ± 0.032 | 1.18 ± 0.21 | 1.05 ± 0.11 | 0.726 (active)
12 | CS(=O)(=O)O.O=C(NC1CCN(CCCCC2(C(=O)NCC(F)(F)F)c3ccccc3-c3ccccc32)CC1)c1ccccc1-c1ccc(C(F)(F)F)cc1 | 0.0785 ± 0.0033 | 0.0479 ± 0.004 | 0.118 ± 0.0076 | 0.0799 ± 0.0056 | 0.0322 ± 0.0052 | 0.0401 ± 0.0064 | 0.258 (inactive)
13 | O=c1ccc2ccc(OCCCCN3CCN(c4cccc5sccc45)CC3)cc2[nH]1 | 0.31 ± 0.016 | 0.917 ± 0.073 | 1.16 ± 0.14 | 1.05 ± 0.096 | 1.35 ± 0.25 | 1.15 ± 0.34 | 0.27 (inactive)
14 | CN(C)CCCN1c2ccccc2CCc2ccc(Cl)cc21.Cl | 0.559 ± 0.098 | 1.15 ± 0.43 | 1.64 ± 0.2 | 0.503 ± 0.02 | 1.18 ± 0.53 | 1.78 ± 0.18 | 0.239 (inactive)
15 | COc1ccc(C=NNc2nc(Nc3ccc(C)cc3Br)nc(N3CCOCC3)n2)c(OC)c1 | 0.238 ± 0.024 | 1.13 ± 0.13 | 1.84 ± 0.18 | 0.649 ± 0.067 | 1.67 ± 0.23 | 2.01 ± 0.27 | 1.05 (active)
16 | Cn1c2c(c3ccccc31)CCCC2NC=O (configuration not stated) | 0.787 ± 0.061 | 0.931 ± 0.06 | 1.03 ± 0.09 | 0.93 ± 0.042 | 1.36 ± 0.082 | 1.44 ± 0.14 | 1 (active)
17 | CC1CCc2cc(F)cc3c(=O)c(C(=O)O)cn1c23 (configuration not stated) | 0.961 ± 0.13 | 1.01 ± 0.074 | 1.01 ± 0.066 | 0.955 ± 0.066 | 0.872 ± 0.031 | 0.86 ± 0.16 | 0.999 (active)
18 | CC(Cc1ccccc1)NC(=O)C1COc2ccccc2O1 (configuration not stated) | 0.662 ± 0.13 | 1.12 ± 0.09 | 1.13 ± 0.14 | 0.979 ± 0.048 | 0.965 ± 0.13 | 1.15 ± 0.12 | 0.919 (active)
19 | CN1CCC(=C2c3ccccc3CCn3c(C=O)cnc32)CC1 | 0.766 ± 0.11 | 1.24 ± 0.12 | 0.971 ± 0.1 | 0.875 ± 0.04 | 1.1 ± 0.14 | 0.943 ± 0.29 | 1 (active)
20 | O=C(NC1CCN(CCCCC2(C(=O)NCC(F)(F)F)c3ccccc3-c3ccccc32)CC1)c1ccccc1-c1ccc(C(F)(F)F)cc1 | 0.881 ± 0.043 | 0.952 ± 0.12 | 1.08 ± 0.062 | 0.983 ± 0.045 | 1.46 ± 0.33 | 1.44 ± 0.53 | 0.968 (active)
21 | CC(=O)OC(OC(C)=O)c1ccc([N+](=O)[O-])s1 | 0.0633 ± 0.01 | 0.0636 ± 0.0089 | 0.156 ± 0.012 | 0.0166 ± 0.0041 | 0.0362 ± 0.0098 | 0.0457 ± 0.011 | 0.177 (inactive)
22 | N#CC1=C(NC(=S)NC(=O)c2ccccc2)c2ccccc2CC12CCCCC2 | 0.818 ± 0.096 | 0.577 ± 0.12 | 1.08 ± 0.085 | 1.76 ± 0.18 | 1.41 ± 0.098 | 1.73 ± 0.18 | 0.877 (active)
23 | O=C(NN=Cc1c(Br)sc2ccccc12)c1cccc(Cl)c1 | 0.972 ± 0.082 | 0.88 ± 0.17 | 1.18 ± 0.056 | 0.738 ± 0.12 | 0.952 ± 0.045 | 1.49 ± 0.1 | 0.887 (active)
24 | CCN(CC)c1ccc(-c2noc(CN3CCSCC3)n2)cn1 | 0.986 ± 0.055 | 1.15 ± 0.099 | 0.902 ± 0.041 | 0.983 ± 0.059 | 1.15 ± 0.14 | 1.13 ± 0.37 | 1.01 (active)
25 | COc1ccc(-n2nc(C(N)=O)c3c2C(=O)N(c2ccc(N4CCCCC4=O)cc2)CC3)cc1 | 0.793 ± 0.076 | 0.859 ± 0.052 | 1.12 ± 0.12 | 0.994 ± 0.046 | 1.19 ± 0.073 | 1.33 ± 0.11 | 1.01 (active)
26 | CC[C@@H]([C@H](C)O)n1ncn(-c2ccc(N3CCN(c4ccc(OC[C@@H]5CO[C@@](Cn6cncn6)(c6ccc(F)cc6F)C5)cc4)CC3)cc2)c1=O | 0.947 ± 0.14 | 0.893 ± 0.068 | 1.07 ± 0.1 | 1.1 ± 0.055 | 1.18 ± 0.091 | 1.36 ± 0.12 | 1.02 (active)
